# A selection: hits, their analogues and other compounds. The true share with any hit is near 21%.
# Pf growth 96h – inhibits malaria parasite growth, 96 h; P. falciparum luciferase reporter growth, 96 h; Potency, µM (doses to about 28.7 µM), without a hit: at the top dose activity change, negative = inhibition, actives largely listed as inhibitors; 320,000 compounds, 6.9% hits; AID 504834; note: potency is the fitted concentration of half-maximal effect; % is set by controls: 0 for no effect and ±100 for the full control effect
#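 Parasite growth measured via integrated firefly luciferase reporter in P. falciparum. Infected erythrocytes at 2% hematocrit, 0.05% parasitemia final were treated 96 hours at 37 C under 5% CO2, and luminescence was read.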
# Cycloheximide cs – affects cycloheximide protein synthesis inhibition readout, counter-screen; cell reporter, cycloheximide protein synthesis inhibition counterscreen; max response, %; 300,000 compounds, 12% hits; in the data active = max response mostly above about 13%, no sharp cut-off; inactive = mostly below about 14%; note: read at 38.3 µM for the half of the compounds with a filed dose; 0% is about no effect
# Pf growth 48h – inhibits P. falciparum growth in the first generation, 48 h; P. falciparum luciferase growth in erythrocytes, 48 h; Potency, µM (series often up to 28.7 µM), for inactives: at the top dose activity change, negative = inhibition, hits mostly inhibitors; 310,000 compounds, 5.9% hits; note: potency is the fitted concentration of half-maximal effect; % is set by controls: 0 for no effect and ±100 for the full control effect
#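 Erythrocytes infected with P. falciparum carrying an integrated firefly luciferase reporter (2% hematocrit, 0.1% parasitemia final) were exposed to compounds in RPMI 1640 with 0.5% Albumax at 37 C, 5% CO2. Growth inhibition was scored as reduced luminescence.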
# Shiga toxin inh – blocks Shiga toxin action in Vero cells; Vero cells, Shiga toxin protein synthesis inhibition reporter; inhibition, % at 38.7 µM; 290,000 compounds, 9.2% hits; AID 2315; in the data active = inhibition mostly above about 28%, no sharp cut-off; inactive = mostly below about 43%; note: 0% is about no effect
# * = called active by the depositor; ? = inconclusive; · = no result given; [ ] = dose if it differs, or a comment. Unless noted, calls come from the whole dose curve; as a rule, active = well fitted inhibition curve with a large enough effect; inconclusive = small, poorly fitted or top-dose-only effect, or another doubt; inactive = no such curve, though single readings can be large or run the other way.
SMILES,Pf growth 96h,Cycloheximide cs,Pf growth 48h,Shiga toxin inh
N/C(=N\OC(=O)c1cccc2ccccc12)c1ccccn1,-9%,57*,-9%,95*
O=C(/C=C/c1ccc(Cl)cc1)Nc1nccs1,?,54*,151%,70*
CCN(CC)CCCNc1nc(-c2ccccc2)nc2ccccc12,?,-3,?,-2
COC(=O)c1cc(NC(=O)COC(=O)CN2C(=O)C3CC=CCC3C2=O)cc(C(=O)OC)c1 (configuration not stated),36%,·,14%,·
Cc1ccc(-c2noc(CCC(=O)NC3CCCc4ccccc43)n2)cc1 (configuration not stated),1.7µM*,1,-23%,-5
CSc1ccc(CNC(=O)C2Cc3cc(S(=O)(=O)N4CCCC4)ccc3N2C(C)=O)cc1 (configuration not stated),-2%,2,-10%,-7
Cc1ccc(OCCC(=O)NNC(=O)c2ccccc2F)cc1,-15%,·,-17%,·
COc1cc(/C=N/NC(=S)NC2CC3CCC2C3)ccc1O (configuration not stated),?,34*,0%,36
COc1cccc(N(C(=O)Cn2nnc(-c3ccc(F)cc3)n2)C(C(=O)NCC2CCCO2)c2ccc(Cl)cc2)c1 (configuration not stated),?,-1,?,20
CCC(=O)NC(=S)Nc1ccc(NC(=O)c2cc3ccccc3o2)c(OC)c1,?,1,12%,30*
Cc1ccc(C)c(N(CC(=O)NCc2ccco2)C(=O)CNS(=O)(=O)c2ccccc2)c1,?,8,-16%,-1
COc1cccc(NC(=S)N2CCCC2c2ccc(OC)c(OC)c2)c1 (configuration not stated),-14%,33*,?,52*
Cc1[nH]n(-c2ccccc2)c(=O)c1/C=N/O,?,-2,36%,-15
c1ccc(CN2CCN(C3=Nc4cccc5cccc3c45)CC2)cc1,·,18*,?,48
Cc1ccc(S(=O)(=O)N2CCN(C(=O)CNC(=O)c3sc4ccccc4c3Cl)CC2)cc1,2%,·,6%,·
Cc1ccc2oc(-c3ccc(NC(=O)c4ccc5c(c4)OCO5)cc3)nc2c1,29%,37*,73%,58*
CC(=O)c1ccc(N2CCN(S(=O)(=O)c3ccc4c5c3CC(=O)N5CC(C)S4)CC2)cc1 (configuration not stated),?,2,3.3µM*,-20
Cc1ccc(-c2csc3nc(C)n(N)c(=O)c23)o1,90%,46*,·,47*
COc1ccc(OC)c(Nc2ccc(Nc3cc(OC)ccc3OC)nn2)c1,9.3µM*,-4,?,-6
CC(C)C(=O)NC(Nc1cc(C(F)(F)F)ccc1Cl)C(Cl)(Cl)Cl (configuration not stated),13µM*,-2,?,-9
COC(=O)CCC(=O)c1ccn(S(=O)(=O)c2ccccc2)c1,?,-6,1%[0.00184 µM],-3
COc1cc(Cl)ccc1OCc1cc(C(=O)N(C)C2CCOC2)no1 (configuration not stated),?,37*,9%,60*
Cc1cc(NC(=O)c2ccccc2F)n(-c2nc3ccccc3[nH]2)n1,23%[5.75 µM],16,-79%,68
C/C(=N\Nc1cc(N2CCOCC2)nc(C)n1)c1ccc(F)cc1,?,-3,-17%,·
COc1ccc(Cc2nc3ccc(C(=O)NC(C)Cc4ncccc4C)cc3o2)cc1OC (configuration not stated),52%,30*,?,39
SMILES,Pf growth 96h,Cycloheximide cs,Pf growth 48h,Shiga toxin inh
NNC(=O)c1ccc(CSc2cccc3cccnc23)cc1,3%,23*,-1%,20
CCN(CC)CCCNC(=O)C1CCN(c2ncnc3c2sc2cccc(F)c23)CC1,1.9µM*,-1,?,3
CC(C)(C)c1ccc(C(=O)N2CCN(c3nc4ccccc4o3)CC2)cc1,11%,-2,·,-2
Cc1ccc(C(=O)OCC(=O)NC2CCCC2)cc1C,40%,22*,41%,54*
C=CCNC(N)=S,26%,-3,6%,-3
N#Cc1c(NC(=O)CSc2ncnc3sccc23)oc(-c2ccco2)c1-c1ccco1,2.3µM*,-3,·,-19
O=C(O)CC1NC(=O)N(c2ccccc2)C1=O (configuration not stated),2.6µM*,-3,8%,4
COc1cccc(NC(=O)c2cc3ccccc3o/c2=N\O)c1,?,19*,384%,·
Cc1ccc(C)c(OCCCN2CCNCC2)c1,?,-4,26%,-3
CC1(C)OC2OC(COC(=O)c3ccccc3)C3OC(C)(C)OC3C2O1 (configuration not stated),?,31*,23%,2
CN1CCN(C(=O)/C(=C/c2ccccc2F)NC(=O)c2ccccc2)CC1,41%,2,22%,-9
C[n+]1ccc(/C=C/c2cccs2)cc1,2.3µM*,-2,2.9µM*,29
CC1(C)Cc2c(sc(NC(=O)C(=O)N3CCCCC3)c2C(N)=O)CO1,-28%,8,10%,14
Cc1nn(-c2ccc(C(=O)O)cc2)c(N)c1-c1ccccc1,40%,28*,164%,23*
O=C(NC1CCCCCC1)c1cc(S(=O)(=O)N2CCCCC2)ccc1N1CCOCC1,?,15,12µM*,-2
Cc1cccc(C)c1OCC(O)CNC(C)C (configuration not stated),?,1,·,-19
O=C(CSc1ccccn1)N/N=C/c1ccccc1[N+](=O)[O-],-25%,38*,51%,38*
Cc1cc2oc(=O)cc(CSc3nnc(C)n3N)c2cc1C(C)C,?,1,?,-42
COc1ccc(N(CC(=O)NCc2ccccc2)S(=O)(=O)c2c(C)n[nH]c2C)cc1,-24%,1,-8%,-5
CC1(C)NC(=O)N(CCCOc2ccc3c(c2)CCC3)C1=O,·,34*,42%,59*
COc1ccc([C@H]2CC(=O)C=C(c3ccc(C)c(F)c3)C2)cc1,35%,·,17%,·
Cc1ccc(CN2CCN(Cc3cccn3-c3nccs3)CC2CCO)cc1 (configuration not stated),?,7,-21%,-1
CC1CCC2(CC1)NC(=O)N(NC(=O)CCc1c[nH]c3ccccc13)C2=O (configuration not stated),3%,·,15%,·
C=CCNC(=S)/N=c1/scc(C)n1C,35%,19*,54%,24
CCOC(=O)c1ccc(N/C=C/C(=O)c2ccco2)cc1,97%,40*,·,66*
Cc1cc(C)cc(OCC(=O)N(C)CC(=O)Nc2ccc(N3CCOCC3)cc2)c1,3%,·,-17%,·

# From PubChem
